# From PubChem BioAssay AID1117361 (Southern Research Institute, 2015)
# Hit rate of the full screen: of about 3,600 compounds, about 900 (25%) were called active. No rule for the calls is given here. These entries were drawn from the full list. Entries with a potency or affinity are not part of this list.
# Molecular target: Protein Tat (Human immunodeficiency virus type 1 group M subtype B (isolate HXB2)) (UniProt P04608)
# Assay: inhibitors of Tat binding to TAR RNA, dose response, counter-screen for Vif-APOBEC3G degradation inhibitor project, biochemical, fluorescence polarization, FAM-labeled TAR RNA (AID 1117361)
# Conditions: outcome: dose series up to 100 µM unless noted; series mostly up to 100 µM
row,Structure (SMILES),outcome
1,CC(=O)c1ccc(NC(=O)C(C)OC(=O)C(C)Oc2cccc(C)c2)cc1 (centres undefined),inactive
2,CCCn1nc(C(=O)Nc2cc(C(=O)OC)ccc2C)c2ccccc2c1=O,inactive
3,Cc1ccc([N+](=O)[O-])cc1NC(=O)CCSc1ccc(Cl)cc1,inactive
4,CCCCN1C2=C(C(=O)CC(C)(C)C2)C(c2ccccc2)C2=C1c1ccccc1C2=O (centres undefined),inactive
5,CC1=C/C(=N\OS(=O)(=O)c2ccccc2)C=CC1=O,inactive
6,Cc1c(NC(=O)c2cc(-c3cccs3)on2)c(=O)n(-c2ccccc2)n1C,inactive
7,Cc1cc(C)cc(N(C(C)C(=O)Nc2c(C)n(C)n(-c3ccccc3)c2=O)S(C)(=O)=O)c1 (centres undefined),inactive
8,COC(=O)Cc1csc(Nc2c(C)n(C)n(-c3ccccc3)c2=O)n1,inactive
9,Cc1cc(C(=O)Nc2ccc(S(=O)(=O)Nc3onc(C)c3C)cc2)cs1,inactive
10,COC(=O)c1ccc(Cn2c(C)cc(C)[n+]2C)o1,inactive
11,CCOc1ccc2nc(SCc3ccc(C(=O)OC)o3)[nH]c2c1,inactive
12,COc1ccccc1N1CCN(C(=O)c2ccoc2C)CC1,inactive
13,COc1ccc(S(=O)(=O)N2CCN(C(=O)c3cc4c(s3)CCC4)CC2)cc1,inactive
14,O=C(c1ccco1)N(CCC(c1ccccc1)c1ccco1)Cc1ccc(F)cc1 (centres undefined),inactive
15,Cc1cccc(OCCC(=O)Nc2c(C)n(C)n(-c3ccccc3)c2=O)c1,inactive
16,Cc1c(NC(=O)COC(=O)c2ccccc2Cl)c(=O)n(-c2ccccc2)n1C,inactive
17,CCOC(=O)Nc1cc(C)c(Cl)cc1OC,inactive
18,CC(C)(C)NC(=O)c1cc([N+](=O)[O-])ccc1N1CCCCC1,inactive
19,Nc1cc(C(=O)O)ccc1N1CCCCC1,inactive
20,Cc1ccc(Cn2c(SCC(C)C)nc3c2c(=O)n(C)c(=O)n3C)cc1,inactive
21,CCn1c(C)cc(=S)c2ccccc21,inactive
22,CCN(CC(=O)Nc1ccc(NC(C)=O)cc1)C(=O)C1CCCC1,inactive

row,Structure (SMILES),outcome
1,O=C(Cn1c2[n+](c3ccc(C(F)(F)F)cc31)CCCCC2)Nc1c(F)cccc1F,inactive
2,Cc1ccc(C(=O)Nc2nc(=O)n(C(=O)c3ccccc3C)s2)cc1,inactive
3,CCS(=O)(=O)c1ccc2oc(Nc3cccc(OC)c3)nc2c1,inactive
4,Cc1nn(Cc2ccccc2)c(C)c1NC(=O)Cn1nc([N+](=O)[O-])c(Cl)c1C,inactive
5,O=c1[nH]nc(Cc2ncc(C(F)(F)F)cc2Cl)c2ccccc12,inactive
6,N#Cc1nc(COc2ccc(Cl)cc2Cl)oc1N1CCOCC1,inactive
7,COc1ccc(N2CCN(c3oc(COc4ccc(Cl)cc4Cl)nc3C#N)CC2)cc1,inactive
8,O=C1CN(C(=O)CSc2nnc(C3CC3)n2-c2ccccc2)c2ccccc2N1,inactive
9,Cc1nc(Nc2ccc(S(N)(=O)=O)cc2)sc1C(=O)Nc1ccccc1,inactive
10,O=C(Nc1cnccn1)c1csc2ccccc12,inactive
11,Clc1ccc2c(c1)nc1n2CCCC1,inactive
12,COc1ccc(CCNS(=O)(=O)CCNC(=O)c2ccc3c(c2)OCO3)cc1,inactive
13,O=C1NCC(O)=C1C=NC12CC3CC(CC(C3)C1)C2,inactive
14,CCn1ncc(/C=N/NS(=O)(=O)c2ccc(Cl)cc2)c1C,inactive
15,C=CCN(CC=C)S(=O)(=O)c1ccc(C(=O)Nc2nnc(COC)o2)cc1,inactive
16,Cc1cccc(OCc2nc(C)cc(=O)[nH]2)c1,inactive
17,O=C(CNC(=O)c1ccc(Cl)cc1Cl)OCc1nnc(-c2ccccc2Br)o1,inactive
18,Clc1ccc(-c2ccc(SCc3ccccn3)nn2)cc1,inactive
19,CCCOc1ccccc1C1CC(=O)NC2=C1C(=O)CCC2 (centres undefined),inactive
20,COc1ccccc1-c1nnc(SCC(=O)NCc2c(C)c(Cl)cc(C(C)C)c2O)o1,inactive
21,O=C(Cn1c(=O)[nH]c2ccccc2c1=O)N1CCN(c2cccc(Cl)c2)CC1,inactive
22,N#CC(C(=O)NCc1ccco1)c1nc2ccccc2nc1N1CCOCC1 (centres undefined),inactive

row,Structure (SMILES),outcome
1,Cc1ccnc(-n2c(CCN3C(=O)c4ccccc4C3=O)nc3ccccc3c2=O)c1,inactive
2,CC(C)C(NC(N)=O)C(=O)NC1CCCCC1 (centres undefined),inactive
3,O=C(O)c1cccc(CSc2nnc(COc3ccccc3)o2)c1,inactive
4,COc1cc2c(cc1OC)C(=O)C(Br)CC2 (centres undefined),inactive
5,COc1cc(NC(=O)NCCN2CCN(c3ccc(Cl)cc3)CC2)ccc1C,inactive
6,COc1cc(CCC(=O)Nc2cccc(C(F)(F)F)c2)cc(OC)c1OC,inactive
7,Cc1ccc(NS(=O)(=O)c2ccc(OCC(=O)Nc3cccc([N+](=O)[O-])c3)c(C)c2)cc1,inactive
8,CCNC(=S)Nc1ccc(N(c2ccccc2)C(C)C)cc1,inactive
9,O=C(Cn1cnc2c(nnn2Cc2ccc(Cl)cc2)c1=O)NCc1ccco1,inactive
10,CCOC(=O)c1cc2c(n(-c3ccccc3)c1=O)CC(C)(C)CC2=O,inactive
11,CC1Cc2ccccc2N1Cc1nc2cc(C(F)(F)F)ccc2c(=O)[nH]1 (centres undefined),inactive
12,CC1Cc2ccccc2N1C(=O)C1CCN(S(=O)(=O)Cc2ccccc2)CC1 (centres undefined),inactive
13,CCOc1cccc(C(=O)Nc2ccccc2OC(F)F)c1,inactive
14,CCC1(CC)C(=O)NC(=O)NC1=NCCc1ccc(O)cc1,inactive
15,Cc1noc(C)c1S(=O)(=O)Nc1ccc2c(c1)C(=O)N([C@@H](C)CO)C[C@H](C)[C@@H](CN(C)Cc1ccc(C(F)(F)F)cc1)OCCCC[C@H](C)O2,inactive
16,COc1cccc(-c2nc(-c3cccs3)no2)c1,inactive
17,CCCCCOc1ccc(C2C(C(C)=O)=C(C)Nc3ncnn32)cc1OC (centres undefined),inactive
18,Cc1ccc(NC(=O)CCCCCC2NC(=O)NC2C)cc1 (centres undefined),inactive
19,N#Cc1ccccc1NC(=O)CNc1ccc(Cl)c(C(F)(F)F)c1,inactive
20,CC1CC(C)CN(C(=O)CSCC(=O)O)C1 (centres undefined),inactive
21,CC(C)C(c1nnnn1C1CCCCC1)N1CCN(c2ncccn2)CC1 (centres undefined),inactive
22,O=C(CSc1c(Cl)cccc1Cl)N1CCC(c2nc3ccccc3s2)CC1,inactive

row,Structure (SMILES),outcome
1,CCN1CCC(=NNC(=O)CC23CC4CC(CC(C4)C2)C3)CC1,inactive
2,CCCCCCNS(=O)(=O)c1ccccc1Br,inactive
3,CCCC1(C(=O)O)NC(c2ccc(OC)cc2O)C2C(=O)N(c3ccc(OC)cc3)C(=O)C21 (centres undefined),inactive
4,Cc1cccc2sc(NNC(=O)c3ccc(S(=O)(=O)N4CC(C)CC(C)C4)cc3)nc12 (centres undefined),inactive
5,Cc1cc(NC(=O)CC(CN(C)S(=O)(=O)c2ccccc2)c2ccccc2)no1 (centres undefined),inactive
6,COc1cccc(-c2nnc(SCC(=O)N3CCOCC3)o2)c1,inactive
7,Cc1occc1-c1nnc(SCC(=O)N(C)C)o1,inactive
8,COc1ccc(N(C(=O)c2ccccc2OC)C2C=CS(=O)(=O)C2)c(OC)c1 (centres undefined),inactive
9,COc1ccc(S(=O)(=O)N(CC(=O)O)c2ccccn2)cc1,inactive
10,Cn1ccnc1Sc1ccc(/C=N/NC(=O)c2ccccc2O)cc1[N+](=O)[O-],inactive
11,O=[N+]([O-])c1ccccc1NC(=S)N/N=C/c1ccc(O)c(O)c1,inactive
12,Cc1cc(NC(=O)Cn2cnc3c(nnn3-c3cccc(F)c3)c2=O)no1,inactive
13,C/C(=N\OCC(=O)NC12CC3CC(CC(C3)C1)C2)c1cc2ccccc2o1,inactive
14,CC1CCC(NC(=O)CCS(=O)(=O)c2ccc3c(c2)CCN3C(=O)C2CC2)CC1 (centres undefined),inactive
15,CN1CCN(NC(=O)c2ccc(S(=O)(=O)N3CC4(C)CC3CC(C)(C)C4)cc2)CC1 (centres undefined),inactive
16,COc1cc(NC(=O)CCn2c(=O)[nH]c3ccsc3c2=O)cc(OC)c1,inactive
17,O=C(O)CCCCC1SCC2NC(=O)NC21 (centres undefined),inactive
18,CCCN(CCC)CCCNC(=O)c1cn(CCOC)c(=O)c2c1c1ccccc1n2C,inactive
19,Cc1cc(NC(=O)C2CCCC2)n(-c2nc3ccccc3[nH]2)n1,inactive
20,O=C1CCCCC1Oc1ccc2ccc(=O)oc2c1 (centres undefined),inactive
21,CSc1ccc(C2C(C#N)=C(N)Oc3c2ccc(=O)c2c(C)oc(C)c32)cc1 (centres undefined),inactive
22,Cc1cc(-c2[nH]nc3c2C(c2cccc(O)c2)C(C#N)=C(N)O3)c(C)s1 (centres undefined),inactive

row,Structure (SMILES),outcome
1,N=C(N)c1ccc(N=Nc2c(O)ccc3c2[nH]c2ccccc23)cc1,inactive
2,CCOC(=O)c1cc2ccc(OC)c(OC)c2c(=O)s1,inactive
3,CCOC(=O)CSc1nc(CC)nc2ccccc12,inactive
4,CC(c1nnnn1C1CCCCC1)N(Cc1ccccc1)Cc1cccnc1 (centres undefined),inactive
5,Cc1cccc(C(=O)Nc2nnc(Cc3c[nH]c4ccccc34)s2)c1,inactive
6,CCNS(=O)(=O)c1ccc(-c2ccc(-n3cnnn3)cc2)cc1,inactive
7,CC(=O)c1ccc(S(=O)(=O)Nc2cccc(-c3ccc(N4CCOCC4)nn3)c2)cc1,inactive
8,CCC(C)n1c(-c2cccc(S(=O)(=O)N3CCOCC3)c2)n[nH]c1=S (centres undefined),inactive
9,O=C(Oc1cccnc1)c1ccc(Cl)cc1,inactive
10,Cc1ccc(S(=O)(=O)N2CCCC2C(=O)N(C)Cc2cccs2)cc1 (centres undefined),inactive
11,Cc1cc(O)c(C(C)C)cc1NC1=NS(=O)(=O)c2ccccc21,inactive
12,CCCCS(=O)CC(O)COCC (centres undefined),inactive
13,Cc1cc(Cl)c(S(=O)(=O)NCC2CCCO2)cc1OCC(=O)NC1CCCCC1 (centres undefined),inactive
14,CC(C)(C)c1ccccc1OCCOCCSc1ncccn1,inactive
15,O=C(CCCc1ccccc1)N1CCN(c2ccc([N+](=O)[O-])cc2)CC1,inactive
16,CC(C)OC(=O)/C(=C\C=C\c1ccccc1)NC(=O)c1ccccc1,inactive
17,O=C(CCc1ccc(S(=O)(=O)N2CCOCC2)cc1)OCc1nc2ccccc2s1,inactive
18,O=C1c2ccccc2C(Nc2ccc(F)c(Cl)c2)N1c1ccccn1 (centres undefined),inactive
19,CCn1c(SCC(=O)n2c(C)c(C)c3ccccc32)nnc1-c1ccco1,inactive
20,NC(=O)c1ccccc1NC(=O)/C=C/c1ccc(Cl)cc1,inactive
21,CCCCC(=O)Nc1ccc(NC(=O)c2ccc3c(c2)OCO3)cc1OC,inactive
